Holding throughout (set-up): scale not given: direction of the effect not stated beside the values
Test [1] concerns the target Protein translocase subunit SecA (Escherichia coli (strain K12)) (UniProt P10408). Kind of test: Assay to Identify E. coli SecA ATPase Inhibitors. It counts as functional. The conditions noted are these: 30 µM.
The target of test [2] is T1, Ubiquitin-activating enzyme e1, putative (Leishmania donovani (strain BPK282A1)) (UniProt E9BSI1).
T1 sequence (whole entry): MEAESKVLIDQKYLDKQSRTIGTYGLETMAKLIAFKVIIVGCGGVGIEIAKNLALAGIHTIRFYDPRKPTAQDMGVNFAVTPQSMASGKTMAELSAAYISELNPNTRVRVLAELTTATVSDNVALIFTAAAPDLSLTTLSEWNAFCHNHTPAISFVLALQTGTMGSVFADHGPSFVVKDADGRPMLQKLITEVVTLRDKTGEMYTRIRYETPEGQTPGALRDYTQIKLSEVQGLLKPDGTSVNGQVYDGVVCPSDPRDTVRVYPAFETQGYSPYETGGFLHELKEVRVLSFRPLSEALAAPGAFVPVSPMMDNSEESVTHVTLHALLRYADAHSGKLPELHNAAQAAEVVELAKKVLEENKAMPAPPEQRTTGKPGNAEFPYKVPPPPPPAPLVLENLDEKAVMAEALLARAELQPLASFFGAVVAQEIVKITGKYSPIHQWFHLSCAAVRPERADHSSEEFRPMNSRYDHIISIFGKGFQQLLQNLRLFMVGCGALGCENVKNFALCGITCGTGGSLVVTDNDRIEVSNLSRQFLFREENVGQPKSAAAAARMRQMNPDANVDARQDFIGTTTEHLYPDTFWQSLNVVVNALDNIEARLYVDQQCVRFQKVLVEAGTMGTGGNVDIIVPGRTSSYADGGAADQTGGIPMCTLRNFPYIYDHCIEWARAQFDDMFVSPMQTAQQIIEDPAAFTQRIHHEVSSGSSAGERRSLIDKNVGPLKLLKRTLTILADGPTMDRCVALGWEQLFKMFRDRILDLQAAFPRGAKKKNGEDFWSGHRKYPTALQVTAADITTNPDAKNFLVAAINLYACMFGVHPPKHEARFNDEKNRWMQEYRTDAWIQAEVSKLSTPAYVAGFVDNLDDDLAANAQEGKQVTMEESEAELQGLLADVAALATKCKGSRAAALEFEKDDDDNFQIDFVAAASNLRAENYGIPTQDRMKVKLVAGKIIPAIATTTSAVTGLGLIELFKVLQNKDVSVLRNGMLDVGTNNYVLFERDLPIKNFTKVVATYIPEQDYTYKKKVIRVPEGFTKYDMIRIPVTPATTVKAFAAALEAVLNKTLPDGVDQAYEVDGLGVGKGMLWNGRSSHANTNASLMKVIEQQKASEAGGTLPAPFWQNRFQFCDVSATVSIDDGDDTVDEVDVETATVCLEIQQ
Kind of test: Leishmania donovani Ubiquitin Activating Enzyme (LdE1). It counts as functional. The note with it: 30 µM.

For test [3], the target named is AMP-activated protein kinase, AMPK (Homo sapiens) (UniProt P54646+O43741+P54619+Q9UGJ0+Q9Y478+Q13131+Q9UGI9). Kind of test: AMP-dependent Kinase enzyme assay. An in vitro enzyme assay that detects ADP turnover that is directly proportional to AMPK activity. This uses naive AMPK that is activated during the assay with MK-8722. Format: functional. The conditions noted are these: 30 µM.

In test [4] the target is Sialic acid-binding Ig-like lectin 9 (Homo sapiens) (UniProt Q9Y336). Put plainly: Hs-Siglec9 ALPHAscreen SOP 20170721. The note with it: 10 µM.
In a further test the test system is Trypanosoma cruzi. Kind of test: Trypanosoma cruzi phosphomannomutase and mannose-1-phosphate guanylyltransferase assay. The note with it: 10 µM. It counts as functional.
Test [5] addresses T2, Arginase-2, mitochondrial (Homo sapiens) (UniProt P78540).
T2 sequence (whole entry): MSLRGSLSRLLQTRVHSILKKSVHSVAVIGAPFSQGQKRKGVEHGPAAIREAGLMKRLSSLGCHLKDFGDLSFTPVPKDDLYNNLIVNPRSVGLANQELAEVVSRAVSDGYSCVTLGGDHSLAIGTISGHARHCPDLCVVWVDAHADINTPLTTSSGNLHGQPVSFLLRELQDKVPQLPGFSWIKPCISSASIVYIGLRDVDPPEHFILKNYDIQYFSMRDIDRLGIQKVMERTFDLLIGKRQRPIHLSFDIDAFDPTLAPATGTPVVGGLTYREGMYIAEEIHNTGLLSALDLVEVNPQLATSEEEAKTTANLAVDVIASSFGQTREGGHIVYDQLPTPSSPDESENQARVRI
Kind of test: in vitro enzyme assay to detect the production of urea directly proportional to the activity of Arginase II. Further: in the data most compounds retested in dose-response had high values. The conditions noted are these: 33.3 µM. Format: functional.

For test [6], the target named is T3, Proteasome subunit beta (Trypanosoma cruzi) (UniProt O96673).
T3 sequence (whole entry): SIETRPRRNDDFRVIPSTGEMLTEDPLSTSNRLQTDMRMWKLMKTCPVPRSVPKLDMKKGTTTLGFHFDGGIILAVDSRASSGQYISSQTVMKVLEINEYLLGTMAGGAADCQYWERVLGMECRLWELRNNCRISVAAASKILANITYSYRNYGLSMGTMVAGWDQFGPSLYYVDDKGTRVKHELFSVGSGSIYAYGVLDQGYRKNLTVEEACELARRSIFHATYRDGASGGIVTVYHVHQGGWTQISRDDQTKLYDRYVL
Kind of test: Trypanosoma cruzi proteasome chymotrypsin-like activity (TcProtChymo) assay. Further: in the data most compounds retested in dose-response had high values. The conditions noted are these: 9.37 µM. Format: functional.

Another test is filed under the species Homo sapiens. Put plainly: To identify inhibition of the IFN signalling (Jak-Stat) pathway via expression of an eGFP reporter gene under the control of an IFN-stimulated response element (ISRE) containing MxA promoter. It counts as functional. The conditions noted are these: 30 µM.
Test [7] has as its target T4, Tyrosyl-tRNA synthetase, putative (Trypanosoma cruzi (strain CL Brener)) (UniProt Q4DSP6).
T4 sequence (whole entry): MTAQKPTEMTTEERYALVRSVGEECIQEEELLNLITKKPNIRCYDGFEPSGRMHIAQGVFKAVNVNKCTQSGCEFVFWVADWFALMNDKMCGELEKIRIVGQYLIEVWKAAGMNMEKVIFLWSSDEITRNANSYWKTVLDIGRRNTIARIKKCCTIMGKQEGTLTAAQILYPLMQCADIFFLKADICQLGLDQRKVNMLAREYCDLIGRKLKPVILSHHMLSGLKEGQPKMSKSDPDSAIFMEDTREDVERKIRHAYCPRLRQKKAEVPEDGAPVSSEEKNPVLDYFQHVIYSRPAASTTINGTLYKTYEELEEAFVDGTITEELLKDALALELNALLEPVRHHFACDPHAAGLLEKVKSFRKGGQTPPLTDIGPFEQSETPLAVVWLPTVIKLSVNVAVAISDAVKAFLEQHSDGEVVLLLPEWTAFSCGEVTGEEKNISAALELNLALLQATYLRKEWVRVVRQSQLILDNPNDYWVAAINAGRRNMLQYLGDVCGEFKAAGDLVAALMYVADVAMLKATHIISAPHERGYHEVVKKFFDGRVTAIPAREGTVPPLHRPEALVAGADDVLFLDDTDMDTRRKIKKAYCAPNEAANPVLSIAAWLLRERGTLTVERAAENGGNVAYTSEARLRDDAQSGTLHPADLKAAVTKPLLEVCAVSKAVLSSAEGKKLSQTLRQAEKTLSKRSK
Put plainly: Trypanosoma cruzi tyrosyl tRNA synthetase (TcYRS) _High Tyrosine SOP. Further: in the data most compounds retested in dose-response had high values. It counts as functional. The note with it: 30 µM.

Test [8] has as its target T4, Tyrosyl-tRNA synthetase, putative (Trypanosoma cruzi (strain CL Brener)). Put plainly: Trypanosoma cruzi tyrosyl tRNA synthetase (TcYRS) SOP. The note with it: 30 µM. It counts as functional.
In test [9] the target is Chromo domain-containing protein 1 (Saccharomyces cerevisiae (strain ATCC 204508 / S288c) (Baker's yeast)) (UniProt P32657). Put plainly: ScCHD-1 Enzyme Inhibition Assay. Further: in the data most compounds retested in dose-response had high values. It counts as functional. The note with it: 30 µM.

The values that follow come from ChEMBL document CHEMBL3988442, “University of Dundee, Small-Polar-MMV Screening Library” (2021).

SMILES strings stand for the structures. For some of these results: Results with a measured potency or affinity are listed apart.

Chain of Sialic acid-binding Ig-like lectin 9 (Homo sapiens) (Q9Y336 whole entry): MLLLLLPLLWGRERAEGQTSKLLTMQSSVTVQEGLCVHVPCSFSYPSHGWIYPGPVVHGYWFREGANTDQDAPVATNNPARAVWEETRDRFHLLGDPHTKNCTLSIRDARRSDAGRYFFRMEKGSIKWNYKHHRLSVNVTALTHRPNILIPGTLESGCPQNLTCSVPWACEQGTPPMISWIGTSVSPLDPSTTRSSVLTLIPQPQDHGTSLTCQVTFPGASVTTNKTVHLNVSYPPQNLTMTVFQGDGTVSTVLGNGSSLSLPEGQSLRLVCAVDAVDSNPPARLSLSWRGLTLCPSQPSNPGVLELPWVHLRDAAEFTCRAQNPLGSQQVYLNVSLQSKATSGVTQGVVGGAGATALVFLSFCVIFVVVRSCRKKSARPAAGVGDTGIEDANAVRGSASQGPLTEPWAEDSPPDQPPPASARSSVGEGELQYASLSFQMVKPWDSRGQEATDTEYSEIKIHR
Chain of Protein translocase subunit SecA (Escherichia coli (strain K12)) (P10408 whole entry): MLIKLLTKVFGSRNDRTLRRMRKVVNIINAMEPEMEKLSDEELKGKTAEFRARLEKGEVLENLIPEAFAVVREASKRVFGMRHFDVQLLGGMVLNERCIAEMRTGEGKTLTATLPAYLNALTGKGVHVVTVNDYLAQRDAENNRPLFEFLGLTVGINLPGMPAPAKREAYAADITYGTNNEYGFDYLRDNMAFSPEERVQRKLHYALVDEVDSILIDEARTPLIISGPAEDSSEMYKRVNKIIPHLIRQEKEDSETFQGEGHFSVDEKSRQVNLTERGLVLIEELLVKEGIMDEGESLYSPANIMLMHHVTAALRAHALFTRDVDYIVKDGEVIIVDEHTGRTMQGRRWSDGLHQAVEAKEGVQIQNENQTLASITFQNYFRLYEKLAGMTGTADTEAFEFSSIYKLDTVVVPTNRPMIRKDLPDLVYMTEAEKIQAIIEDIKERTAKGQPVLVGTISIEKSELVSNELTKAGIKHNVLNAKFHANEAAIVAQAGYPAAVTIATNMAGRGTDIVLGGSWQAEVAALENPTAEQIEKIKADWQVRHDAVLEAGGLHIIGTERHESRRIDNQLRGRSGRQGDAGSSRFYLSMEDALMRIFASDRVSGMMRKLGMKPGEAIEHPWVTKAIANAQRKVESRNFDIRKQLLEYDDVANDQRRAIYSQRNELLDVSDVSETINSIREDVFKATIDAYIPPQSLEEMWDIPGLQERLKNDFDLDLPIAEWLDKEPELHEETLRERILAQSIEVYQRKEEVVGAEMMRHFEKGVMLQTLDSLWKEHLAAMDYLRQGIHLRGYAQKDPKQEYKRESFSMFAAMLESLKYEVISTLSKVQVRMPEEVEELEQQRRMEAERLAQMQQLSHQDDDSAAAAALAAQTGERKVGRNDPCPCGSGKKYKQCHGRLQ
Chain of Chromo domain-containing protein 1 (Saccharomyces cerevisiae (strain ATCC 204508 / S288c) (Baker's yeast)) (P32657 whole entry, the tested form may be a part): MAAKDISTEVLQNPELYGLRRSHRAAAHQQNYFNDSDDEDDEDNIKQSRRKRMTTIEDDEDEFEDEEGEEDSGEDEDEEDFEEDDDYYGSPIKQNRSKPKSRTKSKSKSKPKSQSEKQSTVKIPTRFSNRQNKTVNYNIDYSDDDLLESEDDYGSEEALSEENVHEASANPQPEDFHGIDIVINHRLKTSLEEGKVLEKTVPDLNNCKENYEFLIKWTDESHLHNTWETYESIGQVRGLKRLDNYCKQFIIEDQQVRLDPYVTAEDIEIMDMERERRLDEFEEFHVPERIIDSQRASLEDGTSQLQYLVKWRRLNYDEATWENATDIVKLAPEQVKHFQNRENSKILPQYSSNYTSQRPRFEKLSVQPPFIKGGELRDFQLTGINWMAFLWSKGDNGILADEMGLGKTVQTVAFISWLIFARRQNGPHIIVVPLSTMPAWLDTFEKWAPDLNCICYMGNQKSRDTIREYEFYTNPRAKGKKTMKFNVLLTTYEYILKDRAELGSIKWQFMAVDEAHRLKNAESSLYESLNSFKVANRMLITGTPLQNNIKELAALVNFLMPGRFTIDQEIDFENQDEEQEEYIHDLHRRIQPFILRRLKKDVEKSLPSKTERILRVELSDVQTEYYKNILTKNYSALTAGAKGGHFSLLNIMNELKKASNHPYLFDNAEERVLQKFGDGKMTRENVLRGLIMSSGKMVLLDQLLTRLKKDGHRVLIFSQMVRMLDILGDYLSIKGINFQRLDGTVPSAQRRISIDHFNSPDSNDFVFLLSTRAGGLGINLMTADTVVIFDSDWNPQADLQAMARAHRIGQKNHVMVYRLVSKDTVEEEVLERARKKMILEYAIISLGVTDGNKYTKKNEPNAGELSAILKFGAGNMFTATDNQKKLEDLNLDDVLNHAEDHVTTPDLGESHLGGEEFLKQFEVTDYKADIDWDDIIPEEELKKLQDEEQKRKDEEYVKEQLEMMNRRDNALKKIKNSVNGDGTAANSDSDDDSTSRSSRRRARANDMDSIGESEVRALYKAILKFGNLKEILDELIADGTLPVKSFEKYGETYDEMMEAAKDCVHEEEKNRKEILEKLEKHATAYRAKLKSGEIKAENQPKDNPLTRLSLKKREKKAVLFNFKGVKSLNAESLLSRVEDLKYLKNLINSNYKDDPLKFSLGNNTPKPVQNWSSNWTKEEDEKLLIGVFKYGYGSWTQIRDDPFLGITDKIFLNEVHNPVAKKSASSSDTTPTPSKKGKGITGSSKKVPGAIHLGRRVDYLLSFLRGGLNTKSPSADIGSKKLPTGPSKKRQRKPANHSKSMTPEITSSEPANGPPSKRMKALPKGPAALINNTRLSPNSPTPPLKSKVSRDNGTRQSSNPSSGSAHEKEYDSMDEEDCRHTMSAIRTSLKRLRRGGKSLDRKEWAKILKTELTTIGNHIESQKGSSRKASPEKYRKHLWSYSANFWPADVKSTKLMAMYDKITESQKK

For `Cc1oc(-c2ccco2)nc1CC(=O)N1CCC(C(O)C(F)(F)F)CC1` (stereo not drawn), the Percent Effect was -2.39% in [1]; 0% in test [2]; -2.68% in test [3]; 2.74% in test [4]; 6.76% in the test on Trypanosoma cruzi; -4.42% in test [5]. The Percent Effect in [6] is -5.58%; in the test listed under Homo sapiens, -30%; in test [7], -0.952%; in [8], 9.41%; in test [9] it was -13.1%.
On to `Cc1ccc2cc(C3(O)CCN(C(=O)CN4CCCC4)CC3)ccc2n1`, for which the Percent Effect in test [1] was -2.77%; in test [2], -1.39%; in [3], -1.64%; in test [4], -0.537%; in the test with Trypanosoma cruzi, -4.96%; in test [5], 3.53%. Further, the Percent Effect is 11.9% in test [6]; 4.91% in the test listed under Homo sapiens; 2.1% in [7]; 5.13% in [8]; 0.856% in [9].
For the compound `CCc1ccc(C(=O)N2CCC(c3nncn3CC)CC2)cc1`, the Percent Effect is -10% in test [1]; 18.4% in test [2]; -9.82% in test [3]; -0.88% in test [4]; 7.3% in the test on Trypanosoma cruzi; -5.92% in [5]. For the same compound, the Percent Effect was 7.57% in test [6]; 5.31% in the test listed under Homo sapiens; 3.19% in test [7]; 15.6% in test [8]; -9.19% in test [9].
Turning to `Cc1cnn(CC2CCCN2Cc2coc(-c3ccccc3)n2)c1` (stereo not drawn), the Percent Effect in test [1] is 0.182%; in test [2] it was -11%; in [3] it was -9.12%; in test [4] it was 16.7%; with Trypanosoma cruzi, 6.46%; in test [5] it was 1.82%. For the same compound, the Percent Effect in test [6] was 1.77%; in the test listed under Homo sapiens it was -7.46%; in [7] it was 3.23%; in test [8], 5%; in test [9], -6.56%.
On to `CC(C)C(=O)N1CCCC(c2cc(C(F)F)n3ncnc3n2)C1` (stereo not drawn), for which the Percent Effect in test [1] is -6.98%; in test [2] it was 4.05%; in test [3], 6.16%; in test [4], -5.54%; in the test on Trypanosoma cruzi it was -4.94%; in [5], -6.73%. In addition, the Percent Effect is 4.21% in [6]; 18% in the test listed under Homo sapiens; -3.23% in [7]; 1.3% in test [8]; -0.33% in test [9].
Turning to `Cn1ccnc1CN1CCN(Cc2cc(C#N)ccc2F)CC1`, the Percent Effect in test [1] is -2.4%; in test [2], 2.7%; in test [3], 1.09%; in [4] it was -1.18%; in the test on Trypanosoma cruzi, -9.38%; in [5], 6.1%. In addition, the Percent Effect in test [6] is 10.8%; in the test listed under Homo sapiens, 20%; in [7], 5.94%; in test [8] it was 6.1%; in [9], 3.16%.
Consider `CCC(=O)NCCc1cc(N2CCN(C(C)=O)CC2)nc(C2CC2)n1`, for which the Percent Effect in test [1] is -1.34%; in test [2], 6.76%; in test [3], 12.6%; in test [4], -2.83%; in the test with Trypanosoma cruzi it was -6.72%; in test [5], 3.02%. Moreover, the Percent Effect in test [6] turned out to be 10.3%; in the test listed under Homo sapiens it was 16.2%; in test [7], 2.15%; in test [8], 11.7%; in test [9], 1.75%.
For `Fc1ccccc1-c1noc2c1CN(CC1CC1)CC2`, the Percent Effect in [1] was -0.719%; in [2] it was 13.7%; in [3] it was 1.26%; in test [4], 4.91%; in the test with Trypanosoma cruzi, 5.68%; in test [5] it was 1.36%. Also, the Percent Effect is 17% in [6]; 11.6% in the test listed under Homo sapiens; 7.53% in test [7]; 20% in [8]; -0.386% in test [9].
